# Laboratory results published in PubChem BioAssay AID686970 (National Center for Advancing Translational Sciences (NCATS), 2013).
# Screen size: about 360,000 compounds; about 6,000 (1.7%) were called active. Inconclusive results (about 8%) are left out. Calls come from the whole dose curve; as a rule, active = well fitted cell-killing curve with a large enough effect; inconclusive = small, poorly fitted or top-dose-only effect, or effect the other way; inactive = flat fitted curve, though single readings scatter. The list comes from a sample in which actives are over-represented; it also holds similar structures and randomly drawn compounds. Where a call stands in place of a potency, no number is given.
# Assay: qHTS for induction of synthetic lethality in tumor cells producing 2HG: qHTS for the HT-1080-NT fibrosarcoma cell line;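 note: NT is the 2HG producing partner of a matched IDH1 knockdown line; nearly all actives have a fitted effect of over 55% in size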
# Details: HT-1080-NT fibrosarcoma viability, CellTiter-Glo ATP luminescence, 48 h; series mostly up to 46.1 µM
# Summary of the method: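 Luminescent CellTiter-Glo readout after 48 hours of compound exposure at 37 degrees C defined viability of HT-1080-NT cells. Activity was normalized to DMSO wells and cell-free media wells; concentration-response curves were fitted and assigned curve classes.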
# Potency is the fitted concentration of half-maximal effect.
row,SMILES,Potency
1,NC(=O)CSc1nnc(-c2cccc(S(=O)(=O)N3CCOCC3)c2)o1,inactive
2,Cc1ccc(O)c(CNc2nc3ccccc3[nH]2)c1,inactive
3,O=C(NC1CCCC1)C1c2ccccc2OCC(=O)N1Cc1ccccc1 (stereo not drawn),inactive
4,Cc1ccccc1C(OCC(O)CN1CCCCC1CCO)c1ccccc1 (stereo not drawn),inactive
5,CCCNC(=O)C1(C)CCN(C(=O)c2ccccc2OC(F)(F)F)C1 (stereo not drawn),inactive
6,C#CCOCCOCCOCCNc1nc(N2CCN(C(=O)Cn3cc(CCO)nn3)CC2)nc(N2CCN(C(=O)Cn3cc(CCCN=C(N)N)nn3)CC2)n1,inactive
7,Cc1cccc(NC(=O)c2nc(S(=O)(=O)Cc3ccccc3)ncc2Cl)c1,6.51 µM (active)
8,O=C(Nc1cccc(Cc2ccccc2)c1)Nc1ccc2nc([C@@H]3O[C@H](CO)[C@@H](O)[C@H](O)[C@H]3O)[nH]c2c1,inactive
9,COc1ccc(CS(=O)/C(Cl)=C(/Cl)C(=O)Nc2ccc(OC)nc2)cc1 (stereo not drawn),1.3 µM (active)
10,O=C(Nc1cnn(Cc2ccc(Cl)cc2)c1)C1CCCC1,inactive
11,CCOC(=O)N1CCN(CCC(=O)Nc2ccccc2)CC1,inactive
12,COc1cc2nc(Cl)nc(NC3CC3)c2cc1OC,inactive
13,CN(/N=C/c1ccccc1)C(=S)c1ccccc1,inactive
14,CCOC(=O)C1(C)CCCN(C(=O)c2cccc(Cl)c2)C1 (stereo not drawn),inactive
15,CC(C)(O)C#Cc1ccc(CN2CCC(CO)(CCc3ccccc3)CC2)cc1,inactive
16,CCC(=O)N1CCCC1(C)C(=O)Nc1ccc2c(c1)CCN2C(C)=O (stereo not drawn),inactive
17,CC(C)c1cc(CN2CCOCC2)cc(C(C)C)c1O,inactive
18,COc1ccc(C(=O)OCC(=O)Nc2cccc(C(C)=O)c2)cc1OC,inactive
19,N#Cc1cccc(NC(=O)c2cc(C3CCCCN3C(=O)CCc3ccccc3)on2)c1 (stereo not drawn),inactive
20,Cc1ccc(Cl)cc1-c1ccc(/C=N/n2cnnc2)o1,inactive
21,COc1ccc(CNC(=O)C2CCCC2)cc1,inactive
22,C[C@H](CO)N1C[C@H](C)[C@@H](CN(C)C(=O)C2CCCCC2)OCc2cnnn2CCCC1=O,inactive
23,CCOC(=O)C1(C)CCCN(C(=O)c2ccc(F)c(Cl)c2)C1 (stereo not drawn),inactive
24,O=C(O)C1CCCN1c1nc(Cl)ccc1[N+](=O)[O-] (stereo not drawn),inactive
25,CCc1nnc(NC(=O)c2ccc(S(=O)(=O)NC3CCCCC3)cc2)s1,6.31 µM (active)
26,O=C(Nc1ccc(Cl)c(C(F)(F)F)c1)C1Cc2c(-c3ccccc3Oc3ccccc3)ccnc2O1 (stereo not drawn),inactive

row,SMILES,Potency
1,CC(OC(=O)c1ccc(Cl)cc1O)C(=O)NCCC1=CCCCC1 (stereo not drawn),inactive
2,COCCOC(=O)c1[nH]c2c(c1C)C(=O)CC(c1ccc(OC)cc1)C2 (stereo not drawn),inactive
3,C#CCNc1ccc(C(=O)OCC)cc1,inactive
4,CCOC(=O)[C@]12CCC=C1N(Cc1cccc3ccccc13)C(=O)[C@H](CC(=O)NCc1cccc(C(F)(F)F)c1)C2,inactive
5,COC(=O)C[C@@H]1C=C[C@@H](NC(=O)c2ccc3c(c2)OCO3)[C@@H](CO)O1,inactive
6,CN(C)CCNC(=O)c1cccc(-c2cnc3c(NC=O)cc(-c4cccc(C(F)(F)F)c4)cn23)c1,20.6 µM (active)
7,CC(C)CN1CCC1(C)C(=O)Nc1ccc(OC(F)F)cc1 (stereo not drawn),inactive
8,Nc1[nH]c(C(=O)c2ccccc2)c(-c2ccc(Br)cc2)c1C(=O)NC1CC1,inactive
9,Cc1ccccc1-c1nc(NC(C)C)nc2cc(-c3ccccc3)sc12,inactive
10,O=C(Nc1ccc(Cl)cc1)Nc1nnc(/C=C/c2ccccc2)s1,inactive
11,CN1OC[C@@H]2CN(S(=O)(=O)c3cccc(C(F)(F)F)c3)[C@H](c3ccc(-c4cc5ccccc5o4)cc3)C[C@@H]21,inactive
12,Cc1ccc([C@H]2N[C@]3(CCCN(Cc4ccccc4)C3=O)[C@H]3C(=O)N(Cc4ccccc4)C(=O)[C@@H]23)cc1,inactive
13,O=C(NC1CCCC1)C1CCN(C(=O)Nc2cccc(Cl)c2)CC1,inactive
14,O=C1COc2ccc(S(=O)(=O)Nc3ccc(OC(F)(F)F)cc3)cc2N1,inactive
15,COc1ccc(-c2cc(C(=O)NCCCN3CCOCC3)no2)cc1,inactive
16,COc1ccc(OC)c(C(O)c2ncc(-c3cccc(C(F)(F)F)c3)[nH]2)c1 (stereo not drawn),inactive
17,Fc1cnc(N2CCOCC2)nc1NCc1ccccc1,inactive
18,CC1(C)OC(=O)C2=C(C[C@@H](C3CC3)O[C@H]2c2ccc(Cl)cc2)O1,inactive
19,C(=C\c1ccccc1)/CSc1nnc(-c2cccnc2)n1Cc1ccco1,inactive
20,COc1ccc(Nc2cc(=O)oc3ccccc23)cc1,7.31 µM (active)
21,O=S1(=O)CC(N2CCC(Cc3ccccc3)CC2)CN1Cc1ccccc1 (stereo not drawn),inactive
22,CC(C)OC(=O)c1ccc(NCc2cc(O)ccc2O)cc1Cl,20.6 µM (active)
23,Cc1ccc(S(=O)(=O)N2C[C@H]3C(=O)C[C@@H](c4cccc5ccccc45)N(S(=O)(=O)c4ccc(C)cc4)[C@H]3C[C@H]2c2ccc(Cl)cc2)cc1,inactive
24,Cc1cc(C)n2c(NCc3ccccc3)c(CC(C)C)nc2n1,inactive
25,C=CCn1c(CC(=O)Nc2cccc(OC)c2)nnc1SCC(=O)NC1CCCCC1,inactive
26,COC(=O)c1ccc2nc(C3CCCCC3)c(Cc3cccc(F)c3)n2c1,inactive

row,SMILES,Potency
1,CCc1ccc(C(CNc2nc(C(F)(F)F)nc3ccccc23)N(C)C)cc1 (stereo not drawn),23.1 µM (active)
2,CCC1OC(C2CC2)CC2=C1C(=O)OC(C)(C)O2 (stereo not drawn),inactive
3,CC[C@@H]1Cc2cc(O)ccc2C2=C1c1ccc(O)cc1C[C@H]2CC,18.4 µM (active)
4,Cc1ccc(Cc2c(-c3ccc(C)cc3)nc3c4ccccc4ccn23)cc1,inactive
5,O=c1[nH][nH]c2c1[C@H](c1ccc(Cl)cc1)O[C@H](CCc1ccccc1)C2,inactive
6,COc1ccc(CC(=O)NC2CCSc3ccccc32)cc1OC (stereo not drawn),inactive
7,Cc1ccccc1OS(=O)(=O)c1cccc([N+](=O)[O-])c1,inactive
8,CC(=O)C1C(c2cccc(Oc3ccccc3)c2)NC(=O)NC1(O)C(F)(F)F (stereo not drawn),inactive
9,COc1cccc(-n2c(SCC(=O)NC3CCCCC3)nc3n[nH]c(C)c3c2=N)c1,14.6 µM (active)
10,O=c1cc(-c2ccccc2)[nH]c2cc(F)ccc12,2.59 µM (active)
11,CC(C)CCC(=O)Nc1cc(S(=O)(=O)N2CCOCC2)ccc1N1CCCC1,inactive
12,CC(C)C[C@H]1CN([C@@H](Cc2ccccc2)CN2CCC[C@@H]2CN2C(=O)C(=O)NC[C@@H]2Cc2ccc(O)cc2)C(=O)C(=O)N1CCc1ccccc1,inactive
13,CC1(c2cccc(Br)c2)NC(=O)N(CC(=O)NCCC2=CCCCC2)C1=O (stereo not drawn),inactive
14,Cc1ccc(S(=O)(=O)N2CCCCC2)cc1NC(=O)CCNC(=O)c1ccccc1Cl,inactive
15,C[C@@H]1CN([C@@H](C)CO)C(=O)c2cc(Br)cnc2O[C@H]1CN(C)Cc1ccc(-c2ccccc2)cc1,inactive
16,COc1cccc(OCCOc2cccc(/C=N/n3cnnc3)c2)c1,inactive
17,COc1ccc2c(c1)c(=Cc1ccc(N(C)C)cc1)c1cc(-c3ccccc3)[n+](C)n12,13 µM (active)
18,COc1ccc(C)cc1S(=O)(=O)N1CCN(S(=O)(=O)c2cc(C(=O)O)ccc2C)CC1,inactive
19,c1ccc(-c2nnc(N3CCOCC3)c3ccccc23)cc1,inactive
20,CCOC(=O)/C(=N\Nc1ccccc1Cl)N(C)C1CCS(=O)(=O)C1 (stereo not drawn),inactive
21,CSc1nnc(NC(=O)c2nc(S(=O)(=O)Cc3ccc(C)cc3)ncc2Cl)s1,7.31 µM (active)
22,CN1CCN(C2Cc3ccc(Cl)cc3Sc3ccc(F)cc32)CC1 (stereo not drawn),14.6 µM (active)
23,O=C(OC12CC3CC(CC(C3)C1)C2)c1ccc(NCc2cc(O)ccc2O)cc1,14.6 µM (active)
24,CC(C)C1Cc2[nH][nH]c(=O)c2C(c2ccc(Cl)cc2)O1 (stereo not drawn),inactive
25,O=C(NCc1ccccc1Cl)c1csc([C@@H]2O[C@H](CO)[C@@H](O)[C@H]2O)n1,inactive
26,Cc1ccc(N/N=C2\COC(C)(C)CC2=O)cc1,inactive

row,SMILES,Potency
1,Cc1cc(C)nc(S/C=C/C(=O)c2ccccc2)n1,5.17 µM (active)
2,O=C(NC1=CC(=O)c2ccccc2C1=O)c1ccccc1,7.31 µM (active)
3,Nc1nc(Nc2ccccc2F)nc(NC2CCCCC2)c1[N+](=O)[O-],16.4 µM (active)
4,COc1ccccc1N1CCN(C(=O)c2ccc(Cl)c(S(=O)(=O)N3CCCC3)c2)CC1,inactive
5,CCCCn1nnnc1C(c1ccccc1)N1CCN(c2ccccc2OC)CC1 (stereo not drawn),inactive
6,CCCCCC(O)c1cccc(OCc2ccc3ccccc3n2)c1 (stereo not drawn),14.6 µM (active)
7,Cc1cc(Cl)ccc1-c1nc(NCCN(C)C)nc2ccsc12,20.6 µM (active)
8,COc1ccc(CCn2c3c(c(=O)[nH]c2=S)CN(C(C)C)CN3)cc1OC,inactive
9,CCNC(=O)c1ccc(OCC(=O)Nc2ccc(F)cc2)c(OC)c1,inactive
10,CC1CCN(C(=O)c2ccc(S(=O)(=O)Cc3cc(F)ccc3F)c([N+](=O)[O-])c2)CC1,11.6 µM (active)
11,O=C(NC(=S)NC1CCCCC1)c1ccc(Cl)cc1,inactive
12,COC(=O)C1(C(=O)OC)C/C=C\CN(S(=O)(=O)c2ccccc2[N+](=O)[O-])CCC1,inactive
13,CCCCC(=O)Nc1ccc(C(=O)Nc2cc(C(F)(F)F)ccc2Cl)cc1,16.4 µM (active)
14,CC(CN1CCOCC1)OC(=O)c1ccc(Cl)cc1Cl (stereo not drawn),inactive
15,Cc1nc(/N=C(\N)NC(=O)NC2CCCCC2)nc2ccccc12,23.1 µM (active)
16,COC(=O)c1cc(NC(=O)Cc2ccccc2[N+](=O)[O-])ccc1Cl,inactive
17,Cc1ccc2sc(N(CCN(C)C)C(=O)/C=C/c3cccs3)nc2c1C,inactive
18,COC(=O)[C@]12CCCCC=C1N(Cc1ccccc1)C(=O)[C@H](CC(=O)NCc1ccc(C)o1)C2,inactive
19,Cc1ccccc1S(=O)(=O)NC(=O)C1(C)CCN1C(=O)C1(c2ccccc2)CCCC1 (stereo not drawn),inactive
20,O=C(NCC1CCN(Cc2ccccc2Cl)CC1)Nc1cccc(Cl)c1,inactive
21,COc1ccc(CN2C(=O)C(CC(=O)NC3CCCCC3)CC(C(=O)N3CCOCC3)=C2C)cc1 (stereo not drawn),inactive
22,CCCCN1C(=O)C(CC(=O)NC(c2ccccc2)c2ccccc2)CC(C(=O)N2CCOCC2)=C1C (stereo not drawn),inactive
23,CCN(CC)C(=O)CCC(=O)Nc1ccc(C(=O)OC)cc1,inactive
24,OC[C@@H]1CN(Cc2ccc(-c3ccccc3)cc2)C[C@H](n2cnc3c(NC4CCCC4)ncnc32)O1,9.2 µM (active)
25,CC1=C(C(=O)N2CCOCC2)CC(CC(=O)NCC2CCCCC2)C(=O)N1Cc1ccc(F)cc1 (stereo not drawn),inactive
